Experimental findings from the supplement of paper PMC12350171 are described below.

SMILES strings stand for the structures. Structures can show the parent of a compound that is named as a salt. Unmarked numbers belong to inactive results.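 Rule for the calls: active = AUC significantly below DMSO controls by Student t-fit with adjusted P under 0.01; inactive = not significantly reduced.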

This assay deals with Haemophilus parainfluenzae. In words: growth AUC normalised to DMSO control (fraction of control); higher = less growth inhibition, active = hit call of the paper. The settings on record: 20 µM. The gist of the method: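 Pathogens passaged twice anaerobically were inoculated at a starting OD578 of 0.01 into pre-reduced mGAM plates with drug at 20 μM and 1% DMSO, sealed with breathable membranes. Haemophilus parainfluenzae medium was supplemented with hemin and NAD. OD578 was read hourly for 24 h, with three biological replicates. Growth-curve AUC was computed by the trapezoidal rule up to the exponential-to-stationary transition and normalised to DMSO controls on the same plate.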
Take `CO/N=C(\C(=O)N[C@@H]1C(=O)N2C(C(=O)O)=C(COC(C)=O)CS[C@H]12)c1csc(N)n1` [Cefotaxime sodium salt]: the “growth AUC normalised to DMSO control” value is 0.0499 (active).

As to `C[C@]1(Cn2ccnn2)[C@H](C(=O)O)N2C(=O)C[C@H]2S1(=O)=O` [Tazobactam], the “growth AUC normalised to DMSO control” value was 1.02.

In the case of `CCOC(=O)C1=C[C@]2(CC)CCCN3CCc4c(n1c1ccccc41)[C@@H]32` [Vinpocetine], the “growth AUC normalised to DMSO control” value is 0.845.

Consider `Nc1ccc(C(=O)NCC(=O)O)cc1` [Aminohippuric acid], for which the “growth AUC normalised to DMSO control” value is 1.

`CCN(CC)C(=O)c1ccc(O)c(OC)c1` [Ethamivan]: the “growth AUC normalised to DMSO control” value was 1.03.

`CC1CC(OC(=O)c2ccccc2O)CC(C)(C)C1` (stereo not drawn) [Homosalate]: the “growth AUC normalised to DMSO control” value was 0.983.

Take `CN(C)CCCN1c2ccccc2Sc2ccc(Cl)cc21` [Chlorpromazine hydrochloride]: the “growth AUC normalised to DMSO control” value is 0.981.

For `CCN1CCCC1CNC(=O)c1cc(S(N)(=O)=O)ccc1OC` (stereo not drawn) [Sulpiride], the “growth AUC normalised to DMSO control” value is 1.02.
